Results published in PubChem BioAssay AID1159580 (chemical genetic matrix, 2015).
In all, about 5,500 compounds went through this assay and about 2,000 (36%) were called active. About 18% were inconclusive and are not listed. Rule as the data show it: active = normalized growth mostly below about 0.91 (no sharp cut-off); inconclusive = no clear call, values can overlap the other calls; inactive = mostly above about 0.92. This is one part of the list.

Test: chemical genetic growth profiling, strain panel (AID 1159580);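 also: tested at 20 µM; growth read once vehicle control cultures reached saturation at 30 °C; 1 = growth at the plate median or of vehicle wells; lower values mean less growth of the strain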
Details: S. cerevisiae deletion strains, growth OD

Measured: normalized growth

C/C(=C\c1ccc2c(c1)OCO2)[N+](=O)[O-]
active: locus YAR019C, strain CDC15, stronger effect = lower value 0.0944 | locus YBL105C, strain PKC1, stronger effect = lower value 0.089 | locus YBR135W, strain CKS1, stronger effect = lower value 0.0821 | locus YBR136W, strain MEC1, stronger effect = lower value 0.0972 | locus YBR160W, strain CDC28, stronger effect = lower value 0.096 | locus YDL017W, strain CDC7, stronger effect = lower value 0.103 | locus YDL028C, strain MPS1, stronger effect = lower value 0.108 | locus YDL101C, strain DUN1, stronger effect = lower value 0.101 | locus YDL108W, strain KIN28, stronger effect = lower value 0.107 | locus YDL132W, strain cdc53, stronger effect = lower value 0.121 | locus YDL214C, strain PRR2, stronger effect = lower value 0.0871 | locus YDR052C, strain DBF4, stronger effect = lower value 0.302 | locus YDR054C, strain cdc34, stronger effect = lower value 0.1 | locus YDR226W, strain ADK1, stronger effect = lower value 0.112 | locus YDR477W, strain SNF1, stronger effect = lower value 0.0948 | locus YER123W, strain YCK3, stronger effect = lower value 0.0987 | locus YER133W, strain GLC7, stronger effect = lower value 0.0948 | locus YFL009W, strain cdc4, stronger effect = lower value 0.0975 | locus YFL029C, strain CAK1, stronger effect = lower value 0.0944 | locus YFR003C, strain YPI1, stronger effect = lower value 0.123 | locus YFR019W, strain FAB1, stronger effect = lower value 0.0927 | locus YFR028C, strain CDC14, stronger effect = lower value 0.108 | locus YGR040W, strain KSS1, stronger effect = lower value 0.0949 | locus YGR052W, strain FMP48, stronger effect = lower value 0.11 | locus YGR092W, strain DBF2, stronger effect = lower value 0.0972 | locus YHR030C, strain SLT2, stronger effect = lower value 0.107 | locus YHR079C, strain IRE1, stronger effect = lower value 0.113 | locus YHR082C, strain KSP1, stronger effect = lower value 0.12 | locus YHR205W, strain SCH9, stronger effect = lower value 0.00121 | locus YIL147C, strain SLN1, stronger effect = lower value 0.108 | locus YJL095W, strain BCK1, stronger effect = lower value 0.107 | locus YJL128C, strain PBS2, stronger effect = lower value 0.124 | locus YJL157C, strain FAR1, stronger effect = lower value 0.084 | locus YJR016C, strain ILV3, stronger effect = lower value 0.0841 | locus YJR066W, strain TOR1 (second series), stronger effect = lower value 0.0942 | locus YJR066W, strain TOR1, stronger effect = lower value 0.105 | locus YKL048C, strain ELM1, stronger effect = lower value 0.106 | locus YKL067W, strain YNK1, stronger effect = lower value 0.0865 | locus YKL101W, strain HSL1, stronger effect = lower value 0.0966 | locus YKL193C, strain SDS22, stronger effect = lower value 0.0838 | locus YKL203C, strain TOR2, stronger effect = lower value 0.107 | locus YLR113W, strain HOG1, stronger effect = lower value 0.126 | locus YLR133W, strain CKI1, stronger effect = lower value 0.0901 | locus YLR403W, strain SFP1, stronger effect = lower value -0.000823 | locus YML070W, strain DAK1, stronger effect = lower value 0.0897 | locus YMR001C, strain CDC5, stronger effect = lower value 0.0887 | locus YMR205C, strain PFK2 (second series), stronger effect = lower value 0.0868 | locus YMR277W, strain FCP1, stronger effect = lower value 0.0888 | locus YNL006W, strain LST8, stronger effect = lower value 0.0816 | locus YNL020C, strain ARK1, stronger effect = lower value 0.0897 | locus YNL161W, strain CBK1, stronger effect = lower value 0.0823 | locus YNL183C, strain NPR1, stronger effect = lower value 0.114 | locus YNL207W, strain RIO2, stronger effect = lower value 0.091 | locus YNL222W, strain SSU72, stronger effect = lower value 0.0831 | locus YNL307C, strain MCK1 (second series), stronger effect = lower value 0.0968 | locus YOL078W, strain AVO1, stronger effect = lower value 0.0833 | locus YOL136C, strain PFK27, stronger effect = lower value 0.0926 | locus YOR061W, strain CKA2, stronger effect = lower value 0.0859 | locus YOR119C, strain RIO1, stronger effect = lower value 0.11 | locus YOR231W, strain MKK1, stronger effect = lower value 0.108 | locus YOR329C, strain SCD5, stronger effect = lower value 0.0841 | locus YPL031C, strain PHO85, stronger effect = lower value 0.0922 | locus YPL153C, strain RAD53, stronger effect = lower value 0.101 | locus YPL204W, strain HRR25, stronger effect = lower value 0.0962 | locus YPL209C, strain IPL1, stronger effect = lower value 0.0837 | locus YPL256C, strain CLN2, stronger effect = lower value 0.128 | locus YPR025C, strain CCL1, stronger effect = lower value 0.0836 | locus YPR106W, strain ISR1, stronger effect = lower value 0.0862 | locus YPR111W, strain DBF20, stronger effect = lower value 0.142 | strain NNK1, stronger effect = lower value 0.0961 | strain TSCII, stronger effect = lower value 0.0923
